Data: PubChem BioAssay AID493168 (National Center for Advancing Translational Sciences (NCATS), 2011)
Results filed as inconclusive are left out. Values without a mark were called inactive. Activity calls are given as the source filed them. Calls follow the shape of the dose curve; as a rule, active = well fitted inhibition curve with a large enough effect; inconclusive = small, poorly fitted or top-dose-only effect, or effect the other way; inactive = flat fitted curve, though single readings scatter.

Molecular target: Ubiquitin carboxyl-terminal hydrolase 2 (Homo sapiens) (UniProt O75604)
Sequence (O75604 whole entry, looked up): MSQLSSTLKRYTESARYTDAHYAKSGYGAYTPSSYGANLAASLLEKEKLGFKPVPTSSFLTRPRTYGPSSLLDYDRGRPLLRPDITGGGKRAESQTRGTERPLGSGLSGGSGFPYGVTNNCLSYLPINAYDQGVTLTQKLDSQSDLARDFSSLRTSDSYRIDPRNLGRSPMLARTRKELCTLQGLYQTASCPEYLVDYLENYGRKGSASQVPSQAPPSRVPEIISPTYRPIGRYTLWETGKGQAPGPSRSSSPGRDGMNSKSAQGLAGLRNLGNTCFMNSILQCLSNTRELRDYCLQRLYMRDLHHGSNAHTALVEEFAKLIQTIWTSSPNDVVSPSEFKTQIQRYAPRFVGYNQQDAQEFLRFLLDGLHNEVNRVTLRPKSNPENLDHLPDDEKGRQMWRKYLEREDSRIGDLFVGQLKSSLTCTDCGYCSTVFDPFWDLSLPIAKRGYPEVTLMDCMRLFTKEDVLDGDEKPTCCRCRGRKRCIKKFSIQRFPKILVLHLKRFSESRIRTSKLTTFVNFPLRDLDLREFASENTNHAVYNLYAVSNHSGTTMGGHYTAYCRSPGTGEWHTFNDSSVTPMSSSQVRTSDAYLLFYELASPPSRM
Experiment: Confirmation Assay for Inhibitors of Ubiquitin-specific Protease USP2a Using CHOP2 as the Reporter; also: nearly all actives have a fitted effect of over 55% in size;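 as to activity change, negative = inhibition: plate controls were DMSO wells for no effect and full inhibition by NEM control for full effect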
Conditions: USP2 core, Ub-CHOP2 coupled reporter fluorescence; series mostly up to 38.3 µM; activity change, negative = inhibition: at the top concentration
Summary of the method: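 USP2 core (10 nM final) was preincubated with compound for 30 min at RT in Tris-HCl pH 8.0, CaCl2, beta-mercaptoethanol, CHAPS. Ub-CHOP2 and reporter substrate (25 nM final each) were added, and fluorescence (Ex 485/Em 531 nm) was read after 60 min.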
Potency is read from the fitted curve at half-maximal effect.

In order of falling “activity change, negative = inhibition” value:
1. Cc1nc2n(n1)CC(O)CS2 (stereo not given)  4.62%
2. CCOC(=O)Cn1c(=O)oc2cc(S(=O)(=O)Nc3cc(Cl)ccc3OC)ccc21  3.99%
3. O=C(NCCN1C(=O)CSC1=O)C1CC(=O)N(c2ccccc2)C1 (stereo not given)  3.9%
4. Cc1cc(C)n(C(=O)c2cccc(S(=O)(=O)N3CCCC3)c2)n1  3.82%
5. Nc1nc(NCCO)nc(NCC2CCCO2)c1[N+](=O)[O-] (stereo not given)  3.3%
6. CC(C)Cn1c(SCC(N)=O)nnc1-c1cccc(S(=O)(=O)N2CCOCC2)c1  3.21%
7. CCNC(=S)N/N=C/c1cn(Cc2ccc(F)cc2)c2ccccc12  2.36%
8. O=C(CSc1ncn[nH]1)Nc1ccc(Br)cc1F  2.32%
9. Cc1ccc(/C=C/S(=O)(=O)N2CCC(C(=O)O)CC2)cc1  1.75%
10. COCCCNC(=O)C1CCN(c2nc(C)cc(C)n2)CC1  1.61%
11. Cc1noc(/C=C/NCc2cccnc2)c1S(=O)(=O)N(C)CC(=O)N1CCc2ccccc21  0.283%
12. CCSc1nc(N2CCCCC2)c2c(c1C#N)CCCC2  0.094%
13. O=C(c1cccc(F)c1)N1CCN(S(=O)(=O)c2ccccc2)CC1  0.0388%
14. CN1CCN(S(=O)(=O)c2ccc(N3CCN(S(=O)(=O)/C=C/c4ccccc4)CC3)nc2)CC1  -0.101%
15. CCNc1sc(C(=O)c2cccs2)c(N)c1-c1nc2ccccc2s1  -0.21%
16. CC(=O)Nc1ccc(Nc2cc(C)nc(Nc3ccc(NC(C)=O)cc3)n2)cc1  -0.465%
17. O=C1Nc2ccc(S(=O)(=O)N3CCCCCC3)c3cccc1c23  -0.6%
18. CCCOC(=O)CCCCC1SCC(NC(=O)OC)C1NC(=O)OC (stereo not given)  -0.631%
19. COc1ccc(-n2c(=S)[nH]c3cc(C(=O)Nc4cc(OC)c(OC)c(OC)c4)ccc3c2=O)c(OC)c1  -0.814%
20. O=C1c2ccccc2C(=O)N1CCCCn1c(=O)oc2ccccc21  -0.817%
21. O=C(NNC(=O)c1cc2ccccc2cc1O)Nc1ccccc1F  -0.819%
22. CCC1SC2=NC(C)=C(C(=O)OCCOC)C(c3ccc(C(=O)OC)cc3)N2C1=O (stereo not given)  -0.977%
23. Cn1c(=O)[nH]c(=O)c2c1nc(NCc1ccccc1)n2CCCc1ccccc1  -1.02%
24. COC1=CCC2([N+](=O)[O-])CN(CCO)CC1([N+](=O)[O-])C2 (stereo not given)  -1.18%
25. Cc1ccc(/C(N)=N/OC(=O)Oc2ccccc2)cc1  -1.51%
26. Cc1c(O)c(CN2CCCC2)cc2c3c(c(=O)oc12)CCC3  -1.61%
27. CC1(C(=O)O)Sc2[nH]c(=O)sc2C2c3ccccc3OC(=O)C21 (stereo not given)  -1.68%
28. COCCCNCCCOc1ccc(C)cc1Br  -2.1%
29. O=C(CSc1ncccc1-c1nc2ccccc2[nH]1)Nc1ccc2c(c1)OCCO2  -2.15%
30. Cc1ccc(CNC(=O)CCNS(=O)(=O)c2ccc(C)cc2)cc1  -2.25%
31. COc1ccc2cc(CN(C(=O)Nc3ccccc3)C3CCCC3)c(=O)[nH]c2c1  -2.43%
32. CCOc1ccc(Cn2nnc(C(=O)NCc3ccccc3)c2N)cc1  -2.45%
33. Cc1ccc(S(=O)(=O)Cc2ccc(C(=O)N3CCN(c4ccccn4)CC3)o2)cc1  -2.6%
34. Nc1c(C(=O)Nc2ccc3c(c2)OCCO3)nnn1CCc1ccccc1  -2.78%
35. CCOC(=O)CCCNC(=O)COC(=O)c1cccc(C)c1O  -4.65%
36. c1ccc(CN2CCN(CCOCCOc3cccc4ccccc34)CC2)cc1  -13.4%

In the case of `O=C(O[C@@H]1OC2COC(=O)c3cc(O)c(O)c(O)c3-c3c(cc(O)c(O)c3O)C(=O)O[C@@H]([C@H]1O)[C@@H]2O)c1cc(O)c(O)c(O)c1`, the Potency is reported as 16.5 µM (active).
For `C#CCOCCOCCOCCNc1nc(N2CCN(C(=O)CCCCCCCCCCNC(=O)[C@H]([C@@H](C)CC)n3cc(CCCCCN)nn3)CC2)nc(N2CCN(C(=O)CCCCCCCCCCNC(=O)[C@H]([C@@H](C)CC)n3cc(CCCCN=C(N)N)nn3)CC2)n1`, the Potency was 6.56 µM (active).
`O=C(Cc1ccc(S(=O)(=O)N2CCOCC2)s1)Nc1nc2c(s1)CCCC2` was tested, and the Potency was 14.7 µM (active).
For `CC(C(=O)Nc1ccc(C(=O)O)c(O)c1)N1C(=O)/C(=C\c2ccco2)SC1=S` (stereo not given), the Potency was 16.5 µM (active).
